Results taken from PubChem BioAssay (NCI).
Compounds without any hit were thinned out: in the full panel of roughly 79,000, 15% have a hit. Active and inactive are the calls of the source. Cut-off read from the data, not from the text of the source: active = growth inhibition above about 70%; inactive = the rest.

Columns and labels:
[1] = NCI Yeast Anticancer Drug Screen. Data for the rad50 strain (AID 155);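 note: 0% = growth of vehicle-only cultures of the same strain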; details: S. cerevisiae rad50 strain growth inhibition, hits give high values
How it was run: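 Genetically altered yeast (DNA repair pathway); compound treatment; growth inhibition vs vehicle ctrl.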

[2] = NCI Yeast Anticancer Drug Screen. Data for the mec2-1 strain (AID 157); details: S. cerevisiae mec2-1 strain, hits give high values
How it was run: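 Each compound was tested on mec2-1 yeast, a strain altered in DNA damage repair or cell cycle control. Growth inhibition is reported relative to vehicle.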

[3] = NCI Yeast Anticancer Drug Screen. Data for the sgs1 mgt1 strain (AID 161);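 note: 0% = growth of cultures given vehicle only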; details: S. cerevisiae sgs1 mgt1 strain, hits give high values
How it was run: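 Mutant yeast exposed to compound; growth scored against vehicle-only wells.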

[4] = NCI Yeast Anticancer Drug Screen. Data for the cln2 rad14 strain (AID 165);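 note: 0% = growth equal to vehicle treated cultures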; details: S. cerevisiae cln2 rad14 strain, hits give high values
How it was run: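 Test compounds were added to cln2 rad14 yeast cultures; inhibition of growth was then determined by comparison with vehicle treatment.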

[5] = NCI Yeast Anticancer Drug Screen. Data for the bub3 strain (AID 167); details: S. cerevisiae bub3 mutant strain, hits give high values
How it was run: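 Yeast carrying a defined mutation is treated with each compound, and growth is compared with that of vehicle-exposed cells to give inhibition.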

[6] = NCI Yeast Anticancer Drug Screen. Data for the mlh1 rad18 strain (AID 175); details: S. cerevisiae mlh1 rad18 strain growth inhibition, hits give high values
How it was run: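 Inhibition values reflect reduced growth of mutant yeast versus vehicle-treated controls following compound exposure; the mutations affect DNA damage repair.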

[7] = at 5.0 µM (retest, dose inferred, filed as 0.5)
[8] = at 50.0 µM (retest, dose inferred, filed as 5.0)

Measured: growth inhibition

CCN(CCN1C(=O)C2CCCCC2C1=O)c1ccc(N=O)c(C)c1 (stereo not drawn)
active: [1]; [7] 71% | [1]; [8] 97% | [1]; at 50.0 µM 98.8% | [2]; [8] 99% | [2]; at 50.0 µM 98.8% | [3]; [8] 99% | [3]; at 50.0 µM 97.9% | [4]; [8] 96% | [4]; at 50.0 µM 88.6% | [5]; [8] 98% | [5]; at 50.0 µM 99.1% | [6]; [7] 72% | [6]; [8] 97% | [6]; at 50.0 µM 97.5%
inactive: [2]; [7] 66% | [3]; [7] 28% | [4]; [7] 23% | [5]; [7] 48%

Cc1cc2c(C(C)C)c(O)c(O)c(C=Nc3ccc(C(=O)O)cc3)c2c(O)c1-c1c(C)cc2c(C(C)C)c(O)c(O)c(C=Nc3ccc(C(=O)O)cc3)c2c1O
inactive: [1]; [7] 14% | [2]; [7] 27% | [3]; [7] 34% | [3]; at 50.0 µM 61.4% | [4]; [7] -3% | [5]; [7] 4% | [5]; at 50.0 µM 58.5% | [6]; [7] 40%
active: [1]; [8] 97% | [1]; at 50.0 µM 91.8% | [2]; [8] 98% | [2]; at 50.0 µM 91.2% | [3]; [8] 97% | [4]; [8] 95% | [4]; at 50.0 µM 73.3% | [5]; [8] 98% | [6]; [8] 98% | [6]; at 50.0 µM 86.3%

C=CCOC(=O)N(C(=O)OCC=C)C(Cc1ccc(O)cc1)C(=O)NNc1ccccc1 (stereo not drawn)
inactive: [1]; [7] 17% | [1]; [8] 65% | [1]; at 50.0 µM 53.4% | [2]; [7] 2% | [2]; [8] 33% | [2]; at 50.0 µM 44.5% | [3]; [7] 11% | [3]; [8] 51% | [3]; at 50.0 µM 69.7% | [4]; [7] 5% | [4]; [8] 56% | [4]; at 50.0 µM 39% | [5]; [7] 16% | [5]; at 50.0 µM 70% | [6]; [7] 20% | [6]; [8] 62%
active: [5]; [8] 90% | [6]; at 50.0 µM 84.3%

NCCNC[Si](c1ccccc1)(c1ccccc1)c1ccccc1
active: [1]; [8] 92% | [2]; [8] 92% | [3]; [8] 84% | [4]; [8] 96% | [5]; [8] 94% | [6]; [8] 87%
inactive: [1]; [7] -13% | [1]; at 50.0 µM 7.6% | [2]; [7] -3% | [2]; at 50.0 µM -21.4% | [3]; [7] -10% | [3]; at 50.0 µM 8.2% | [4]; [7] -4% | [4]; at 50.0 µM 5.3% | [5]; [7] -10% | [5]; at 50.0 µM 17.6% | [6]; [7] -12% | [6]; at 50.0 µM 11.4%

CCCCCCN(CCCCCC)CCCCCC
inactive: [1]; [7] 3% | [1]; [8] -4% | [1]; at 50.0 µM 28.6% | [2]; [7] -2% | [2]; [8] -7% | [2]; at 50.0 µM 10.8% | [3]; [7] 0% | [3]; [8] -2% | [3]; at 50.0 µM 9.75% | [4]; [7] -37% | [4]; [8] -6% | [4]; at 50.0 µM 3.55% | [5]; [7] 10% | [5]; [8] 12% | [5]; at 50.0 µM 7.8% | [6]; [7] -3% | [6]; [8] 3% | [6]; at 50.0 µM 35.8%

CCCC(=S)N1CCOCC1
inactive: [1]; [7] -1% | [1]; [8] -2% | [1]; at 50.0 µM -23.9% | [2]; [7] -1% | [2]; [8] 1% | [2]; at 50.0 µM -4.05% | [3]; [7] -1% | [3]; [8] -1% | [3]; at 50.0 µM -3.95% | [4]; [7] -10% | [4]; [8] -4% | [4]; at 50.0 µM 33.2% | [5]; [7] -1% | [5]; [8] -1% | [5]; at 50.0 µM 12.4% | [6]; [7] -2% | [6]; [8] -3% | [6]; at 50.0 µM 26.6%
